Screening data deposited in PubChem BioAssay by The Scripps Research Institute Molecular Screening Center.
Only some compounds are listed: those with a hit (about 3.4% of all), similar ones and a draw of the others.
TEAD-YAP inh: TEAD-YAP interaction inhibition | AID 1259422 | HEK-TIYL cells, TEAD-Gal4/YAP UAS-luciferase luminescence | inhibition, % at 9.12 µM | 640,000 tested, 1.4% active; in the data active = inhibition above about 32%;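 also: 0% = median of test compound wells and 100% = reference inhibitor wells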
GPR151 activ: activators of human GPR151; PathHunter beta-arrestin GPR151 cells, luminescence; activation, % at 11.2 µM; 650,000 tested, 1% active; in the data active = activation above about 4.9%;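 also: 0% = median of compound wells and 100% = cells with positive control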
FBW7 activator: human FBW7 E3 ligase activation, primary screen. AID 1259310. AlphaScreen FBW7–phospho-cyclin E peptide binding, activator screen. 650,000 tested, 0.13% active. normalized activity (activation), % at 26.1 µM; in the data active = normalized activity above about 1.9%;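 also: purified mutant Fbw7 with reduced substrate affinity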
MITF primary: inhibitors of human MITF | AID 1259374 | O75030 | 650,000 tested, 0.91% active | AlphaScreen MITF homodimerization, bead proximity signal | inhibition, % at 2.6 µM; in the data active = inhibition above about 50%;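 also: 0% = vehicle wells with protein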
Target sequence (O75030 whole entry, looked up): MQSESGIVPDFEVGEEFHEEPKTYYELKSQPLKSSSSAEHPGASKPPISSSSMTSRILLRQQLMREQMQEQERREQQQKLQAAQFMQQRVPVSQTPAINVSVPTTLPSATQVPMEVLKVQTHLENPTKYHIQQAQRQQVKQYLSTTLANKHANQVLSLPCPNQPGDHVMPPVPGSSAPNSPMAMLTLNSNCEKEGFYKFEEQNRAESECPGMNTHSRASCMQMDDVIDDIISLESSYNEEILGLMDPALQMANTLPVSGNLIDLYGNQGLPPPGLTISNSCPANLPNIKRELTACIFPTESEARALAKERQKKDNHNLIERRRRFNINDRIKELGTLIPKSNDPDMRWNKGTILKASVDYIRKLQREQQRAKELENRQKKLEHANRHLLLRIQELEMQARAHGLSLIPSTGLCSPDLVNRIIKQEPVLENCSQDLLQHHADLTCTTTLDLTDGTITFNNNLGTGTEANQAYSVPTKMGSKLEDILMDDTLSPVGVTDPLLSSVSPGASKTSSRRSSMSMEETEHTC
GPR151 conf act: confirmation of human GPR151 activators; shares compounds with GPR151 activ; GPR151 PathHunter beta-arrestin cells, luminescence, 90 min; % of EA-reagent control over plate median; activation, % at 11.2 µM; 6,700 tested, under 10 active;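 active = mean percent activation across replicates above the confirmation screen cutoff of 4.91%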
GPR119 ag: activates human GPR119 in a GPR151 counter-screen; shares compounds with GPR151 activ; GPR119 PathHunter beta-arrestin cells, luminescence, 90 min; 0 = compound-well median, 100 = enzyme-acceptor control; activation, % at 11.2 µM; 6,700 tested, 0.3% active;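 active = mean percent activation in the counterscreen above 29.09%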;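 also: counterscreen on off-target GPR119 to flag nonselective hits from the GPR151 activator screen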
An asterisk follows results filed as active; . = not tested or not shown.

SMILES | TEAD-YAP inh | GPR151 activ | FBW7 activator | MITF primary | GPR151 conf act | GPR119 ag
Cc1sc2ncnc(N/N=C/c3cccc([N+](=O)[O-])c3)c2c1C | -4.3 | 1.7 | 0.1 | -8.0 | . | .
Cn1c(=O)c2c(SCC(=O)O)nc(-c3ccco3)nc2n(C)c1=O | -13.2 | 0.2 | -0.1 | -13.8 | . | .
C[C@H]1NC(=O)[C@@H]2C[C@H](NC(=O)NC3CCCCC3)CN2C1=O | -0.3 | 1.0 | -0.1 | 9.2 | . | .
CC(=O)Nc1ccc(Nc2ccnc(N3CCc4ccccc4C3)n2)cc1 | 27.6 | 5.1* | 0.0 | 7.5 | 1.9 | 28.4
CC(=O)NC(c1ccc(Cl)cc1Cl)c1cc(Cl)c2cccnc2c1O (centres undefined) | 19.6 | 0.1 | -0.3 | 4.4 | . | .
Nc1ccc(NS(=O)(=O)c2ccc3c(c2)OCCCO3)cc1 | -0.1 | 6.5* | 0.3 | 18.1 | -0.6 | -0.4
Cc1ccc(OC(C)C(=O)NNC(=S)NCC2CCCO2)c([N+](=O)[O-])c1 (centres undefined) | 5.1 | 1.2 | 0.0 | 4.6 | . | .
Cc1ccc2c(c1)c(=O)c1ccccc1n2CC(=O)Oc1cccc(Br)c1 | -16.0 | -1.8 | 0.6 | 1.9 | . | .
COc1ccccc1NC1CC(=O)N(c2cccc(Cl)c2)C1=O (centres undefined) | -9.2 | 9.1* | -0.1 | 1.8 | -0.4 | 4.5
COc1cc(CN2CCN(Cc3cccc(Cl)c3)CC2)cc2c1OCO2 | -6.7 | -1.2 | -0.2 | 48.6 | . | .
CCc1cnc2c(c1OC)c(=O)n(CC(=O)N(CC)CC)c(=O)n2C | 0.8 | 0.0 | 0.0 | -0.4 | . | .
O=C(COC(=O)c1n[nH]c2ccccc12)Nc1ccc2ccccc2c1 | -5.0 | -0.7 | 0.0 | 4.5 | . | .
CCOC(=O)c1c(NC(=O)COc2ccc(C)cc2)sc2c1CCCC2 | -5.8 | 5.1* | 0.1 | -6.9 | 0.3 | 13.5
Cc1ccccc1-c1ccc(N2CCN(C(=O)C3CCN(S(C)(=O)=O)CC3)CC2)nn1 | -17.6 | 0.7 | -0.1 | -10.4 | . | .
CCCCN1C(=O)C2C(C(=O)Nc3ccc(C)c(C)c3)C3C=CC2(O3)C1C(=O)NC1CCCC(C)C1C (centres undefined) | 0.8 | 1.1 | -0.2 | -13.0 | . | .
COCCCNCCn1cnc2c(N)ncnc21 | 3.3 | 7.2* | -0.1 | -7.0 | -1.0 | -1.6
c1cc(-n2cnc3c(Nc4ccc5c(c4)OCO5)nc(N4CCC(N5CCOCC5)CC4)nc32)cs1 | 19.3 | -1.0 | -0.3 | 14.1 | . | .
Cc1ccccc1NS(=O)(=O)c1ccc(-c2ccc(-n3cnnn3)cc2)cc1 | -13.4 | 5.7* | -0.2 | -1.4 | 1.3 | 11.7
CCOC(=O)c1c(N2C(=O)C3C4C=CC(C4)C3C2=O)sc2c1CCC(C)C2 (centres undefined) | 12.1 | 7.3* | -0.3 | -1.8 | -0.1 | -3.2
O=C(CN1C(=O)c2ccccc2S1(=O)=O)NCc1ccco1 | -8.0 | 9.0* | -0.1 | -8.3 | -0.4 | 15.7
COc1cccc(/C=C2/C(=N)N3OC(C)=CC3=NC2=O)c1 | -2.1 | 1.1 | 0.2 | 3.3 | . | .
O=C(Nc1nc2ccccc2n1Cc1ccccc1Cl)c1ccccc1 | -0.5 | 0.5 | 0.0 | -5.7 | . | .
CCOC(=O)C(C)Sc1nnc(CNC(=O)C23CC4CC(CC(C4)C2)C3)n1-c1ccccc1OC (centres undefined) | 1.8 | 2.3 | 0.1 | -7.9 | . | .
CC(C)CCNC(=O)C(Cc1ccccc1)NS(=O)(=O)c1ccc(F)cc1 (centres undefined) | 6.0 | 4.9* | 0.0 | 9.4 | -0.9 | -5.9
CCN(CC)CCNC1CCN(c2ccc(NC(=O)c3cccc(Cl)c3)cc2)CC1 | -34.6 | 1.2 | -0.1 | 14.4 | . | .
SMILES | TEAD-YAP inh | GPR151 activ | FBW7 activator | MITF primary | GPR151 conf act | GPR119 ag
O=C(N/N=C/c1cccc([N+](=O)[O-])c1)c1cc(O)c(O)c(O)c1 | -10.1 | 5.7* | -0.2 | 14.9 | 1.2 | 3.5
COc1ccc(-c2cnc(SCCNC(=O)CCCc3ccccc3)[nH]2)cc1 | -12.9 | -0.8 | 0.4 | -9.7 | . | .
CC1=C(C(=O)NC2CCCC2)C2(CCCCCC2)OC1=O | -1.5 | -0.2 | 0.1 | 17.8 | . | .
O=C(NCC1COc2ccccc2O1)c1ccc(Br)cc1 (centres undefined) | -57.5 | -0.6 | -0.1 | -5.2 | . | .
CC(C)COC(=O)Nc1nnc(C(C)C)s1 | -73.6 | 13.2* | 0.1 | -7.4 | 0.4 | 6.8
O=C(N/N=C/C=C\c1cccc([N+](=O)[O-])c1)c1ccncc1 | -4.0 | -0.1 | -0.2 | -2.8 | . | .
COc1cc(/C=C2/C(=O)N(c3ccc(I)cc3)N=C2C)ccc1O | 2.4 | 5.4* | -0.1 | 6.5 | -0.8 | 2.3
Cc1ccc(/C(N)=N/OC(=O)CCc2ccccc2)cc1 | -22.7 | 5.0* | 0.0 | 9.4 | -0.5 | -10.1
COc1ccc(Cc2n[nH]c(=O)c3ccccc23)cc1OC | -9.7 | 5.3* | -0.1 | -3.9 | 0.7 | -4.9
COc1ccc(C(NC(=O)CCN2C(=O)c3ccccc3C2=O)c2ccccc2)cc1 (centres undefined) | 10.6 | -1.0 | 0.0 | 22.1 | . | .
CCCN1CCN(c2nc(C)nc3sc4c(c23)CCCC4)CC1 | 3.9 | -1.2 | 0.3 | 20.8 | . | .
Cc1ccc(-c2c(Nc3ccccc3F)c(=O)c2=O)cc1C | 49.2* | 5.8* | 0.1 | 3.4 | 0.1 | 4.0
O=C1N/C(=C/c2ccc3c(c2)OCO3)C(=O)N1c1cccc(Cl)c1 | 1.5 | -0.3 | 0.0 | 15.9 | . | .
O=C(CN1CCN(C(=O)c2ccco2)CC1)N1CCOCC1 | -5.3 | 0.5 | 0.0 | 9.5 | . | .
N#Cc1c(N)n(Cc2ccco2)c2nc3ccccc3nc12 | 11.4 | 0.4 | 1.5 | 18.0 | . | .
COc1ccc(NC(=O)COc2cccc(C)c2C)cc1 | -18.8 | 7.5* | 0.2 | 3.0 | -0.3 | 14.2
N#C/C(=C\c1ccc(Br)c([N+](=O)[O-])c1)c1nn(-c2ccccc2)c(N)c1C#N | 7.3 | 4.9* | -0.1 | 6.7 | -0.3 | 5.8
COc1ccc(-n2cc(C(=O)NC3CCC(C)CC3)c3ccccc3c2=O)cc1 (centres undefined) | 1.8 | 5.0* | -0.1 | 4.8 | -0.1 | 8.0
CCOC(=O)c1[nH]c(C)c(C(=O)Nc2ccccc2F)c1C | 29.6 | -1.5 | 0.6 | 13.0 | . | .
CC1(C(=O)NNC(=S)NCc2ccco2)CC1(Cl)Cl (centres undefined) | 2.5 | 5.3* | 0.1 | 10.6 | 0.5 | 5.3
Cn1c(COc2ccc(Cl)cc2)nnc1SCC(=O)NCC(F)(F)F | 0.1 | 5.1* | 0.0 | 3.1 | 1.9 | 3.6
NS(=O)(=O)c1ccc(CCNC(=O)c2ccccc2Oc2ccccc2)cc1 | -0.9 | 6.7* | -0.7 | -7.7 | -0.7 | -3.5
O=[N+]([O-])c1cc(S(=O)(=O)N2CCOCC2)ccc1NN=C1C2CC3CC(C2)CC1C3 | -3.2 | 5.0* | 0.0 | 2.0 | 0.9 | 1.7
CCOC(=O)c1cnc2cc(C)nn2c1N | -6.9 | 9.4* | 0.0 | 7.3 | -0.3 | 2.5
